Among all 310,000 compounds or so, about 14,000 (4.5%) showed an effect of 50% or more. The effect is printed as a negative number. The list comes from a sample in which strong results are over-represented; it also holds similar structures and randomly drawn compounds.
Target: human ether-à-go-go-related gene (hERG) potassium channel (human, UniProt Q12809)
Experiment: primary screen, population patch clamp on CHO cells stably expressing hERG; higher = less effect of the substance
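Further: peak tail current of the secondary pulse compared with the same well before compound.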

Chain of human ether-à-go-go-related gene (hERG) potassium channel (Q12809 whole entry, looked up): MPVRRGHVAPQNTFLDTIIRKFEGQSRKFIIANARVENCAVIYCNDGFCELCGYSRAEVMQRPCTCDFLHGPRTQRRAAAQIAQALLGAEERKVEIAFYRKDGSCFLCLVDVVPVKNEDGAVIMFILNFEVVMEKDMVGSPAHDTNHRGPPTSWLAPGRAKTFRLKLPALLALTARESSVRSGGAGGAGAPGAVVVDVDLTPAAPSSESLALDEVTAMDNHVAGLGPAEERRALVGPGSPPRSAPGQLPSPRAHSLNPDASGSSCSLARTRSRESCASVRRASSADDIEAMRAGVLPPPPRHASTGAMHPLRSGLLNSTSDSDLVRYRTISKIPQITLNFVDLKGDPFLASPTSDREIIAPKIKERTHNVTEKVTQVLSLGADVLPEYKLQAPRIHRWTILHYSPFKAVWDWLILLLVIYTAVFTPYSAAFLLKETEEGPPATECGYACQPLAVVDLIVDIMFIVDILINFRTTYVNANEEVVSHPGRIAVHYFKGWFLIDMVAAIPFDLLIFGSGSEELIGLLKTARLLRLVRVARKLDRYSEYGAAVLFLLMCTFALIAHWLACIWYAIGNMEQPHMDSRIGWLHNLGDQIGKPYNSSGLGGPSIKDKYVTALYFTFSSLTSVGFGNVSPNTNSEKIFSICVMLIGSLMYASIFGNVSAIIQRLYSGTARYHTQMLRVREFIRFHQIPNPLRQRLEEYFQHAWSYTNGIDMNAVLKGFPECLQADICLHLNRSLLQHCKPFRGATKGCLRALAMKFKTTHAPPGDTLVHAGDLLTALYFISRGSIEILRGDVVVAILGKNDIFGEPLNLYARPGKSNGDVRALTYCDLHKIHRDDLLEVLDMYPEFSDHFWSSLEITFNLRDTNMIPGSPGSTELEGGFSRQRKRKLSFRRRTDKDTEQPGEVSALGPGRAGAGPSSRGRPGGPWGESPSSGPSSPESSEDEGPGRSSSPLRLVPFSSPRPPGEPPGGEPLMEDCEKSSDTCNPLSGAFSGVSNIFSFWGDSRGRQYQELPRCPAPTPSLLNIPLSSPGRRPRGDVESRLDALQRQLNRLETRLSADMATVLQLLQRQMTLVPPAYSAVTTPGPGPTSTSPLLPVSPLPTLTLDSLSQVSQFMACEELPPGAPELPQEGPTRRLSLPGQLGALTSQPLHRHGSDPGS

| SMILES | hERG current change (%, negative = inhibition) at 10uM |
| --- | --- |
| CCN(C(=O)COC(=O)c1[nH]c(C)c(C(C)=O)c1C)c1c(N)n(Cc2ccccc2)c(=O)[nH]c1=O | 0.295% |
| Br.Cc1ccc(C(=O)C(c2ccccc2)N2Cc3ccccc3C2=N)cc1 (stereo not drawn) | -60.3% |
| O=C(c1cccc(S(=O)(=O)N2CCCCCC2)c1)N1CCN(c2ccccc2F)CC1 | -58% |
| COc1cc(C(=O)NCC(c2cccnc2)N2CCN(C)CC2)cc(OC)c1OC (stereo not drawn) | 12.9% |
| Cc1cc(C)cc(CC2CC(=O)N(c3ccc([N+](=O)[O-])cc3)C2=O)c1 (stereo not drawn) | 9.78% |
| CCC(=O)C(C#N)(c1ccc(OC)c(OC)c1)C(C)C (stereo not drawn) | -7.65% |
| COc1ccc(-c2cnnc(N/N=C/c3ccc(O)c(O)c3)n2)cc1 | 2.82% |
| COc1ccc(C)cc1S(=O)(=O)N(CC(=O)NCc1ccc(Cl)cc1)Cc1ccccc1 | 8.35% |
| Cc1ccc(C(=O)COC(=O)c2ccccc2NC(=O)c2ccccc2)cc1[N+](=O)[O-] | 4.55% |
| Cc1ccc(C)c(N2CCN(CCCNC(=O)Cn3cccc3C(=O)c3ccccc3)CC2)c1 | -87.2% |
| O=S(=O)(N1CCOCC1)N1CCN(c2ccccc2F)CC1 | -8.17% |
| C=CCc1ccccc1OCC(O)CNC (stereo not drawn) | 12% |
| CC(=O)N1N=C(C)CC1c1ccc(OCc2ccccc2)cc1 (stereo not drawn) | -15.5% |
| CN1C2CCC1CC(NC(=O)c1cc(Cl)cc3[nH]cnc13)C2 (stereo not drawn) | 4.12% |
| O=C(c1c[nH]c2ccccc12)C(O)C(c1ccccc1)N1CCOCC1 (stereo not drawn) | -0.703% |
| COc1ccc(CCNC(=O)Cn2nnc(-c3ccccc3F)n2)cc1OC | 1.44% |
| COc1ccc(C(=O)NC2CC2)cc1OC1CCN(Cc2ccc(SC)cc2)CC1 | -88.7% |
| Cc1cc(CN(C)C(=O)c2ccc(OC3CCN(Cc4ccccn4)CC3)cc2)on1 | -37.7% |
| O=c1cc(CO)occ1OCc1cccc(F)c1 | -9.93% |
| Cc1nn(Cc2ccc(Cl)cc2)c(C)c1NC(=O)CCCn1nc([N+](=O)[O-])c(Cl)c1C | -64% |
| COc1nnc(-c2ccc(N3CCOCC3)c(NC(C)=O)c2)c2ccccc12 | -1.4% |

| SMILES | hERG current change (%, negative = inhibition) at 10uM |
| --- | --- |
| Cc1ccc(NC(=O)CN2CCCN(S(=O)(=O)c3ccc(Br)s3)CC2)cc1 | -50.1% |
| COCC(=O)N(CCc1ccc(OC)c(OC)c1)Cc1nc2ccccc2c(=O)[nH]1 | -8.28% |
| Cc1cc(C)cc(C(=O)NCCCc2ccccc2)c1 | -4.26% |
| COc1ccc(N2CCN(C(=O)Cn3cnc4c(cnn4-c4ccc(C)cc4)c3=O)CC2)cc1 | -9.24% |
| COc1ccc(N2CCN(C(c3cc(OC)ccc3OC)c3nnnn3CC3CCCO3)CC2)cc1.Cl (stereo not drawn) | -9.64% |
| CCOC(=O)c1c(NCc2ccccc2)n[nH]c1C | 5% |
| CS(=O)(=O)NCc1nnc2n1-c1ccc(Cl)cc1C(c1ccccc1)=NC2 | 6.2% |
| Cc1cc(/C=C(/C#N)C(=O)O)c(C)n1-c1cccc2ccccc12 | 20.1% |
| O=C(Nc1ccccc1F)c1ccc2c(c1)OCO2 | 15.7% |
| Cc1ccc(-c2cc(C(=O)NCCc3ccccn3)c3ccccc3n2)c(C)c1 | -51.1% |
| Cc1ccc(N2CCN(CC(O)COc3ccccc3)CC2)cc1 (stereo not drawn) | -50.9% |
| O=C(CCN1CCCCC1)NCC(=O)Nc1ccc(Br)cc1C(=O)c1ccccc1 | -77.6% |
| N#CC1(CCCN2CCCCC2)c2ccccc2CCc2ccccc21.O=C(O)C(=O)O | -52.7% |
| CSc1ccc(C(=O)C2CCCN(C(=O)c3ccc(C)nc3)C2)cc1 (stereo not drawn) | -22.4% |
| CCOC(=O)C1(CCOc2ccccc2)CCN(S(=O)(=O)N(C)C)CC1 | -1.79% |
| c1ccc(CNc2nc(-c3ccccn3)nc3ccccc23)cc1 | -43.5% |
| CCc1cccc(C)c1NC(=O)C1CCCN(S(C)(=O)=O)C1 (stereo not drawn) | 23.6% |
| CC(=O)c1ccc(N2CCN(S(=O)(=O)c3csc(C(N)=O)c3)CC2)cc1 | -26.1% |
| Cc1ccccc1NC(=O)NCCCN1CCCC1 | 26.6% |
| O=C(O)C(=O)O.c1ccc(-c2ccc(OCCCNC3CCCC3)cc2)cc1 | -86.1% |
| Clc1nc2sccn2c1/C=N/n1cnc2ccccc21 | -10% |

Source: paper PMC4336329 (PLoS ONE, 2015)
